D2 antag = antagonists of human D2 dopamine receptor | P14416 | HEK293 TREx D2 cells, calcium flux, dopamine EC80 | inhibition, % at 10 µM | hit rate 2% among 340,000 | AID 485344; in the data active means inhibition above about 30%; inactive means below that, where a call was filed; further: 0% is about no effect
Target sequence (P14416 whole entry, looked up): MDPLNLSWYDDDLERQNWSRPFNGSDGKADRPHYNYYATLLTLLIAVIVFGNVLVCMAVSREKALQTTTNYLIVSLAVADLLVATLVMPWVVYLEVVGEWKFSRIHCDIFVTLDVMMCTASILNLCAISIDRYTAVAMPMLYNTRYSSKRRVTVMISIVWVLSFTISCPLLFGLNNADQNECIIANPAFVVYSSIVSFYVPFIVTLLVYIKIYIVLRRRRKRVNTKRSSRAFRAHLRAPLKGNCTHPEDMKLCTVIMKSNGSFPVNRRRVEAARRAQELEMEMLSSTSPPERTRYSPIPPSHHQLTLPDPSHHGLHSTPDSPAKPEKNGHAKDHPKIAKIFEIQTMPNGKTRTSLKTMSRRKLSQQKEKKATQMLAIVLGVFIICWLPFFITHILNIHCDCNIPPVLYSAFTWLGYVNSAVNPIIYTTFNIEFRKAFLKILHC
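Inhibition of EC80 dopamine-driven calcium flux, recorded kinetically, defines activity here; cells are a tetracycline-induced HEK293 T-REx line expressing force-coupled D2.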
D2 ag-1 = D2 dopamine receptor (human) agonism; P14416; HEK293 T-REx D2 cells, calcium flux agonist mode; activation, % at 2 µM; hit rate 0.53% among 340,000;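 active means activation over 3 SD above normal in the single-dose calcium agonist read, cut at about 30% in these data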; further: 0% is about no effect
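Tetracycline-induced HEK293 T-REx cells with force-coupled D2 receptor, plated overnight at 30 C, loaded with no-wash calcium dye. After a 10 s baseline, compound was pin-added and calcium flux read kinetically for 180 s; calcium rises flagged agonists.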
D2 ag-2 = agonists of human D2 dopamine receptor (beta-arrestin) | hit rate 0.084% among 360,000 | activation, % (no concentration beside the values) | DiscoveRx PathHunter D2 beta-arrestin, luminescence, 90 min; 100% = 57 uM dopamine signal; in the data active means activation above about 40%
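DiscoveRx PathHunter D2 beta-arrestin cells (2,100/well) attached overnight, then compound-stimulated 90 min at 37 C in HBSS/10 mM HEPES/0.1% Tween-20 buffer; beta-galactosidase complementation read by luminescence after 1 h at ambient temperature. Dopamine 57 uM final (EC100) as control.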
D2 PAM-1 = positive allosteric modulators of human D2 dopamine receptor. P14416. HEK293 T-REx D2, calcium flux, EC20 dopamine potentiation. potentiation, % at 10 µM. hit rate 0.34% among 340,000;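 active means potentiation over 3 SD above the plate norm, cut at about 30% in these data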; further: 0% is about no effect
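Primary screen. Calcium kinetics in induced HEK293 T-REx D2 cells: compound pre-addition 180 s, EC20 dopamine, 180 s more.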
D2 PAM-2 = positive allosteric modulators of human D2 dopamine receptor; P14416; AID 624464; hit rate 0.23% among 360,000; potentiation, % (concentration not given with the values); DiscoveRx D2 beta-arrestin cells, luminescence, 90 min; 100% = 57 uM dopamine signal; in the data active means potentiation above about 50%
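PathHunter beta-arrestin assay in DiscoveRx D2 cells. Compounds were added with an EC20 of dopamine (50 nM final) for 90 min at 37 deg C. Luminescence was read 1 h after detection reagent, with 57 uM dopamine as the EC100 control.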
An asterisk follows results filed as active; ? = inconclusive; · = no result shown. In the library only some 2.4% were active in any assay of this set; here they are far more common.

SMILES	D2 antag	D2 ag-1	D2 ag-2	D2 PAM-1	D2 PAM-2
CC(c1ccccc1)n1cc(C(=O)NCCN2CCOCC2)nn1 (stereo not drawn)	-2	1	-4	-7	-2
COc1ccc(C(C)=O)cc1COC(=O)CSC(C)C(=O)Nc1cc(C)on1 (stereo not drawn)	2	0	-3	3	4
COc1cccc(NC(=O)CN(C)C(=O)CSc2nc(C)cc(C)n2)c1	41*	-1	-2	-5	-1
Cc1ccc(NC2=C/C(=N/S(=O)(=O)c3cccs3)c3ccccc3C2=O)cc1C	-6	1	?	0	76*
Cc1ccc(OCCN2CCN(C(=O)CCC(=O)Nc3nnc(C(C)C)s3)CC2)cc1	-5	0	3	8	-42
O=Cc1ccc(OCC(=O)NCC2CCCO2)cc1 (stereo not drawn)	30*	0	-6	-10	-7
Cc1cccc(N2CCN(C(=O)CCn3c(=O)[nH]c4ccsc4c3=O)CC2C)c1 (stereo not drawn)	-1	-2	56*	21	?
Cc1ccc(CNC(=O)Cn2ncc3c(C)n(Cc4ccc(Cl)cc4)c(C)c3c2=O)cc1	·	0	·	2	·
Cc1ccc(S(=O)(=O)CCN2CCN(c3ccccc3)CC2)cc1	30*	9	0	-16	-12
CC(=O)Nc1ccc(OCC(O)CN2CCN(S(=O)(=O)c3ccc(NC(C)=O)cc3)CC2)cc1 (stereo not drawn)	12	-1	-2	-6	-3
COc1ccccc1NC(=O)c1ccc(NC(=O)COC(=O)C2CCCO2)cc1 (stereo not drawn)	41*	0	4	10	5
CN(Cc1ccccc1)C(=O)c1ccc(NC(=O)Cc2ccc(NC(=O)C3CCN(C(=O)C4CCC4)CC3)cc2)cc1	·	·	-1	·	·
COc1ccccc1N1CCN(CCCNc2cc(=O)n(C)c(=O)n2C)CC1	64*	58*	-1	-24	-15
Clc1cccc2c1Sc1ccccc1CC2N1CCNCC1 (stereo not drawn)	66*	2	-2	-17	-17
Cc1ccccc1OCCOCCN1CCCCCC1	·	·	0	-27	-20
CC1CN(CCCSc2ccc(Cl)cc2)CC(C)O1 (stereo not drawn)	11	-2	-2	-21	-23
Cc1ccc(/C=N/NC(=O)c2cccs2)cc1[N+](=O)[O-]	35*	-1	-1	-1	-14
Cn1c(SCC(=O)N2CCN(c3ccccc3)CC2)nnc1-c1ccco1	2	1	-3	-9	-10
CCOc1ccc(C2c3c(oc4ccccc4c3=O)C(=O)N2CCCN2CCOCC2)cc1 (stereo not drawn)	-4	0	0	27	-5
CC(NC(=O)Cc1ccc(F)cc1)C(c1cccs1)N1CCN(C)CC1 (stereo not drawn)	-1	0	-1	50*	3
COc1ccccc1CNCC(=O)Nc1cc(S(=O)(=O)N2CCCCC2)ccc1C	·	·	?	·	-8
COc1ccc(NC(=O)Cc2csc(COc3cccc(C)c3)n2)cc1OC	·	-1	·	13	·
CCC(=O)N1CCc2cc(Br)cc(S(=O)(=O)NCCc3ccccc3Cl)c21	·	0	·	-12	·
Cc1ccc(C)c(NS(=O)(=O)c2ccc(OCC(=O)N3CCCC3)cc2)c1	8	0	0	-5	-2
O=C(Nc1ccon1)Nc1ccc(F)cc1F	31*	0	-2	-3	-1
SMILES	D2 antag	D2 ag-1	D2 ag-2	D2 PAM-1	D2 PAM-2
CCn1cc(C(=O)NCc2ccc(C)cc2)c(=O)c2cc(S(=O)(=O)N3CCCCCC3)ccc21	·	0	·	-4	·
CC(C)OC(=O)c1c(NC(=O)CCn2nnc3ccccc32)sc2c1CCCC2	37*	4	0	·	3
COc1cccc(NC(=O)c2sc3nc(C)c(C(=O)Nc4ccc(C)cc4C)c(-c4ccc(Br)cc4)c3c2N)c1	·	-2	·	20	·
CCOC(=O)N1CCN(C(=O)c2ccc(Cn3c(=S)[nH]c4cc5c(cc4c3=O)OCO5)cc2)CC1	31*	0	-1	5	15
COc1ccccc1N1CCN(S(=O)(=O)/C=C/c2ccccc2)CC1	54*	1	-2	-1	14
COc1cc(NC(=O)COC(=O)Cc2ccsc2)cc(OC)c1	31*	1	1	-12	0
Cc1oc2ccc(O)cc2c1C(=O)c1ccc(Cl)cc1	8	0	2	-3	-12
O=C(O)c1ccc(NS(=O)(=O)c2ccc3c(c2)C(=O)c2ccccc2C3=O)cc1	-8	0	3	2	29
NC(=O)c1ccc(N2CCN(c3ccccc3O)CC2)c([N+](=O)[O-])c1	-17	-1	6	17	4

Screens (PubChem BioAssay)
